Reference: PubChem BioAssay (NCATS)
Several values for one entry are separate records, joined by “and”; a condition that tells them apart may be missing. Identical values can stand only once. Records with an inconclusive call do not appear. Activity calls are given as the source filed them. Unless noted, calls come from the whole dose curve; as a rule, active = well fitted curve in the direction sought with a large enough effect; inconclusive = small, poorly fitted or top-dose-only effect, or another doubt; inactive = no such curve, though single readings can be large; an effect the other way counts as inactive or inconclusive.

What was measured:
[1] = Validation of Assay for Modulators of Lamin A Splicing (AID 1459; active = well fitted curve in the direction sought with a large enough effect in the signal ratio; the % refers to the signal ratio;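 note: cells exposed to compound for two days before reading; 0% is about no effect; ratio rise marks activators and ratio drop marks inhibitors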)
Outline: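 Splicing correction read as GFP (500-530 nm) over DsRed2 (575-640 nm) object intensity after 48 h compound exposure of reporter HeLa S3 clones (600 cells/well, 2% FBS medium); ancitabine and cycloheximide titrations, 0.5% DMSO as vehicle.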

[2] = qHTS Assay for Lipid Storage Modulators (AID 1519; calls by dose curve); settings: Drosophila S3 cells, BODIPY lipid droplet/cell ratio, laser cytometry, cells loaded with oleic acid; for activity change, negative = inhibition: at 57.5 µM (top of the series)
Outline: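 Cells seeded at 5,000 per well were treated with compounds over a concentration series and loaded with oleic acid (400 uM, as added). Lipid droplet fluorescence (488 nm excitation, 500-530 nm channel) was read by laser-scanning cytometry and normalized to 20 uM Triacsin C.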

[3] = target: DNA repair nuclease/redox regulator APEX1 (Homo sapiens) (UniProt P27695); test: qHTS Validation Assay for Inhibitors of the Human Apurinic/apyrimidinic Endonuclease 1 (APE1) (AID 1705;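 note: TAMRA fluorescence gain over two minutes as APE1 cuts a quenched THF abasic duplex; % is set by controls: 0 for no effect and ±100 for the full control effect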)
Chain of DNA repair nuclease/redox regulator APEX1 (Homo sapiens) (P27695 whole entry, looked up): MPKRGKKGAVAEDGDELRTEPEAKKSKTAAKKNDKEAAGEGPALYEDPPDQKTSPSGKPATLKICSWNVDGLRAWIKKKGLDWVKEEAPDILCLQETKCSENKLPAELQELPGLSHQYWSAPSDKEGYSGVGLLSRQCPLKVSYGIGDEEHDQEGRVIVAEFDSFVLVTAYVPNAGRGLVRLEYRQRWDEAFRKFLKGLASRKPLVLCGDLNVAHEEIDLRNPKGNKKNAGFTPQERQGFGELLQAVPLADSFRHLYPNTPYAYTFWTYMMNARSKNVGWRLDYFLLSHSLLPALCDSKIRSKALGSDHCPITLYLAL
Outline: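 Activity read as rising fluorescence (598 nm emission, 525 nm excitation) from incision of a TAMRA/BHQ-2 duplex carrying a THF abasic site (50 nM). Compound and enzyme sat 15 min at RT before substrate start; signal change between first and third 60-s reads.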

[4] = Counterscreen for APE1 Inhibitors: Fluorescent Dye Displacement Validation Assay (AID 1707);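 note: plate controls were ThO with dsDNA and no compound for no effect and ThO without dsDNA for full effect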
Outline: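 Assay buffer: Tris-HCl pH7.5 with 50mM NaCl, 2 mM MgCl2, 0.01% Tween-20. Dye 250 nM, duplex 50 nM final. Readout: decrease in ThO endpoint fluorescence, 480 nm excitation, 540 nm emission.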

[5] = target: Endonuclease 4 (Escherichia coli (strain K12)) (UniProt P0A6C1); test: Counterscreen for APE1 Inhibitors: qHTS Validation Assay for Inhibitors of Endonuclease IV (AID 1708); note: % is set by controls: 0 for no effect and ±100 for the full control effect
Outline: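 qHTS concentration-response format; LOPAC1280 tested under APE1-screen conditions. 2 nM enzyme, 15 min compound preincubation at RT, then 50 nM TAMRA/BHQ-2 abasic substrate; kinetic fluorescence read, three reads at 60 s intervals.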

[6] = target: ATP-dependent DNA helicase Q1 (Homo sapiens) (UniProt P46063); test: qHTS Validation Assay for Inhibitors of RecQ-Like Dna Helicase 1 (RECQ1) (AID 2353);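 note: plate controls were DMSO vehicle for no effect and enzyme-free control for full effect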
Chain of ATP-dependent DNA helicase Q1 (Homo sapiens) (P46063 whole entry, looked up): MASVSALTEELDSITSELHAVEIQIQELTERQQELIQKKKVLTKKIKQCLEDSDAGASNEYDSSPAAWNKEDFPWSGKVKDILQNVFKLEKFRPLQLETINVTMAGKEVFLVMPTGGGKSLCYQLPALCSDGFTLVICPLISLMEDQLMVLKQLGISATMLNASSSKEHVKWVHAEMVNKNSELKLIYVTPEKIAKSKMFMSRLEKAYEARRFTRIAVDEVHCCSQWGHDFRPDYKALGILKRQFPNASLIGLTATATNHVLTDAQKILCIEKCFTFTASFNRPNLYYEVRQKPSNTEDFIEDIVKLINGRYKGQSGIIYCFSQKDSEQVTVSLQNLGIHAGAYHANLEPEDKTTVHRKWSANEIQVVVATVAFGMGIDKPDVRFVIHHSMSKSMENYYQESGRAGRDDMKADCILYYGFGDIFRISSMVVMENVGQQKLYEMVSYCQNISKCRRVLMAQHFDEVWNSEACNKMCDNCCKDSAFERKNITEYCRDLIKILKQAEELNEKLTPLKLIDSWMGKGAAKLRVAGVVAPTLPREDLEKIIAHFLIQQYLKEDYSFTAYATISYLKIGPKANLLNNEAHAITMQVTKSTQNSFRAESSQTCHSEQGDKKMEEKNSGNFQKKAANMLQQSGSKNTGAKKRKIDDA
Outline: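 50 nM RECQ1T1 preincubated 15 min with compound in Tris pH 8.0 buffer with MgCl2, DTT, Tween-20 and 2.5 ug/ml poly(dI-dC); started with 200 nM TAMRA/BHQ-2 forked duplex and 2 mM ATP. Unwinding read as fluorescence (525/598 nm), two reads 2 h apart.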

[7] = Validation screen for inhibitors of Lassa infection (AID 463096; calls by dose curve; note: % is set by controls: 0 for no effect and ±100 for the full control effect)
[8] = Validation screen for small molecules that induce DNA re-replication in MCF 10A normal breast cells (AID 463097); note: 0% is about no effect; nearly all actives have a fitted effect of over 60% in size
Outline: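 Read-out is Hoechst total nuclear intensity by fluorescence scanning imager, flagging increased high-DNA-content nuclei. Compounds were incubated with MCF 10A cells for 48 hr (37 C, 5% CO2) before 40 min staining.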

[9] = target: M-phase phosphoprotein 8 (Homo sapiens) (UniProt Q99549); test: qHTS Validation Assay for Inhibitors for MPP8 Chromodomain Interactions with Methylated Histone Tails (AID 488949); note: nearly all actives have a fitted effect of over 55% in size; note: potency is the fitted concentration of half-maximal effect
Chain of M-phase phosphoprotein 8 (Homo sapiens) (Q99549 whole entry, looked up): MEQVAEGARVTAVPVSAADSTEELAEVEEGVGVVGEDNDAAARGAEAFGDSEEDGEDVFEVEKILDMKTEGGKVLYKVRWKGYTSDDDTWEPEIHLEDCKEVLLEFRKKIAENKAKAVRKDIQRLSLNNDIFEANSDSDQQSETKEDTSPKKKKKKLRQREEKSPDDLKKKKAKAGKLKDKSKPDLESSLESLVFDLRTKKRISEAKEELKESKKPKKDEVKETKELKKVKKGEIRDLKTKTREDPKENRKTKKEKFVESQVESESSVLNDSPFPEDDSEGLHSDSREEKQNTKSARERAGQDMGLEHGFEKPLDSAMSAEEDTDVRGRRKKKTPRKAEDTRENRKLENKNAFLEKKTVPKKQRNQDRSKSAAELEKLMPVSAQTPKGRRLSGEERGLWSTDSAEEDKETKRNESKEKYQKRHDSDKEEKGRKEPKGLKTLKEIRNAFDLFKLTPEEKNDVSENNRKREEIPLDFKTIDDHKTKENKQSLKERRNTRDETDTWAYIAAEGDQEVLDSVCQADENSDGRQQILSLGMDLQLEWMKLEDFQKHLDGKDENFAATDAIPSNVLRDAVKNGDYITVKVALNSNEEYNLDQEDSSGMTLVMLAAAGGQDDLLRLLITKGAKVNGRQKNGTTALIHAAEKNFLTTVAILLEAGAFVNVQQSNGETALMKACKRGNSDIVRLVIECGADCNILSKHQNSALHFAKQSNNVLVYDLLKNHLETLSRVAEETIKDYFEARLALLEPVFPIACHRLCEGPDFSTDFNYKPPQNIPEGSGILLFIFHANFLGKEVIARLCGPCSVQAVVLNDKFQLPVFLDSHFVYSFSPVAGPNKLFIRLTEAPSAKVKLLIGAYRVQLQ
Outline: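 AlphaScreen proximity signal from streptavidin donor and Ni-chelate acceptor beads (10 ug/mL each) reported binding of MPP8 to trimethyl-K9 H3(1-18) peptide, both at 50 nM. The complex formed 30 min before a 30 min compound exposure at room temperature, in PBS pH 7.4.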

[10] = target: Transient receptor potential cation channel subfamily V member 1 (Homo sapiens) (UniProt Q8NER1); test: HTS Assay for Compounds that Act as Enhancers of the Vanilloid Receptor 1 (AID 488979); note: 0% is about no effect
Chain of Transient receptor potential cation channel subfamily V member 1 (Homo sapiens) (Q8NER1 whole entry, looked up): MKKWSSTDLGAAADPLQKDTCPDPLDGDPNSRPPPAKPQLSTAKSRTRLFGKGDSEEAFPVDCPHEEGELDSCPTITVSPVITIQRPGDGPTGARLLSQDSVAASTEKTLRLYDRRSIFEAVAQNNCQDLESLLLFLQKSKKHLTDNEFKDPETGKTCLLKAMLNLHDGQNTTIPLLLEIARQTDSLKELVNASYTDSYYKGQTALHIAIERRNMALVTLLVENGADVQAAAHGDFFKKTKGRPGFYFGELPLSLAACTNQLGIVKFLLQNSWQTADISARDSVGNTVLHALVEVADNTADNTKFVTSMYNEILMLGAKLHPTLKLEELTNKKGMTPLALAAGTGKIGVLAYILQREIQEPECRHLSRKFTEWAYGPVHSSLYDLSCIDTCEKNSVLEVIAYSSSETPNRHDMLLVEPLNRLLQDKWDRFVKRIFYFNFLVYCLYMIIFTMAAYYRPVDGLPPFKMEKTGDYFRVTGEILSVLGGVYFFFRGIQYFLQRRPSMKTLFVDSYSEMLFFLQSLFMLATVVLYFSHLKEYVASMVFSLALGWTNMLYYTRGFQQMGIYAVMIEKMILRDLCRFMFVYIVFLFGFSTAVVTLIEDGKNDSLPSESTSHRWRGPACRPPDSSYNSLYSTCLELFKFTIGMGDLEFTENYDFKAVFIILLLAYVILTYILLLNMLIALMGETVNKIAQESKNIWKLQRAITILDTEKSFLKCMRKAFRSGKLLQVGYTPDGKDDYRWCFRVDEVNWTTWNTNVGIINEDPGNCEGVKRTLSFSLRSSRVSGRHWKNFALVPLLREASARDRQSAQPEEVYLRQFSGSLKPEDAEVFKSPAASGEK
Outline: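 Calcium influx kinetics via Fluo-8 (480/520 nm) in TRPV1-expressing cells, 2000/well cultured overnight at 35.5C. Compound-alone read 3 min (agonist phase), followed by EC20 capsaicin challenge for 2 min (enhancer phase).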

[11] = target: Thyrotropin receptor (Homo sapiens) (UniProt P16473); test: qHTS Assay for Antagonists of the Thyroid Stimulating Hormone Receptor (AID 488980); note: 0% is about no effect
Chain of Thyrotropin receptor (Homo sapiens) (P16473 whole entry, looked up): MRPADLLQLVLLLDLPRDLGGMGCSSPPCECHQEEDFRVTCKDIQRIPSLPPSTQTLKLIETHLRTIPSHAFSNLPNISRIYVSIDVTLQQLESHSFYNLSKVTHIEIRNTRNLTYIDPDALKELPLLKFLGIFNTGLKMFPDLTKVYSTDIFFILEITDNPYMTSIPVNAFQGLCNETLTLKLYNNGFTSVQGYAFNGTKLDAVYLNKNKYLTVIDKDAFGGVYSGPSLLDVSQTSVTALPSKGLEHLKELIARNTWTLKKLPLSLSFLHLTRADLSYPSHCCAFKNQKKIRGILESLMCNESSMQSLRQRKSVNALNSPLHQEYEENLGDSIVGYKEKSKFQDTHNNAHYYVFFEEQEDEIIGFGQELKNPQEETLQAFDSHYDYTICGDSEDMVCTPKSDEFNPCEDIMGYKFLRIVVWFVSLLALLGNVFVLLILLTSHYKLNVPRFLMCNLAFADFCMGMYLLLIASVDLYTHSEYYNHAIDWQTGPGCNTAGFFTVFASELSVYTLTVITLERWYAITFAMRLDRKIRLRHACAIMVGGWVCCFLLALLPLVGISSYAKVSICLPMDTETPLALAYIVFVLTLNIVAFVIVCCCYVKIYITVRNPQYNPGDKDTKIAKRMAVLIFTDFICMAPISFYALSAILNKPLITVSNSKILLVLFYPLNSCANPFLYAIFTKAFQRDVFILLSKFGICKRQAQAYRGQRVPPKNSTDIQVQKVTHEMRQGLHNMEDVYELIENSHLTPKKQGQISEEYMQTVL
Outline: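 Inhibition of cAMP raised by EC80 TSH (4 nM final) was read by HTRF, with lysate cAMP competing against cAMP-d2 for cryptate antibody after 30 min at room temperature. The cells were transfected HEK293 held in phosphodiesterase inhibitor RO 20-1724 at 70 uM.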

[12] = target: Thyrotropin-releasing hormone receptor (Homo sapiens) (UniProt P34981); test: qHTS for Small Molecule Agonists and Allosteric Enhancers of Human TRH Receptor: Validation Screen for Agonists (AID 493127;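 active = calcium activation more than 3 SD above the typical response in the agonist read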; note: 0% is about no effect); settings: TRH receptor agonist cell assay; at 2 µM; stronger effect = higher value
Chain of Thyrotropin-releasing hormone receptor (Homo sapiens) (P34981 whole entry, looked up): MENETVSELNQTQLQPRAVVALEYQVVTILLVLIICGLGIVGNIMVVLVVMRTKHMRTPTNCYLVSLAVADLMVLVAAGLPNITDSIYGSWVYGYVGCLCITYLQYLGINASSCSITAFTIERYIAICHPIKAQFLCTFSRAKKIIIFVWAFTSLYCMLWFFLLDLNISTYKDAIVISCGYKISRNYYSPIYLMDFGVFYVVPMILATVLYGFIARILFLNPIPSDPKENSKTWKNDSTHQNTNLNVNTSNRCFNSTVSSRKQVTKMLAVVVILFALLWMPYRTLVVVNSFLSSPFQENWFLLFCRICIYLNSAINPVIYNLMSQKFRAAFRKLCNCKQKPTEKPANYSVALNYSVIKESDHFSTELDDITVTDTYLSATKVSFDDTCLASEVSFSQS
Outline: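 TRHR cells loaded with fluo-8 calcium dye; FDSS kinetic fluorescence (Ex 480/Em 530) read at 1 s/cycle after 23 nL compound addition. Agonist-mode calcium response recorded before the 10 nM TRH (EC20) addition.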

[13] = Validation screen for small molecules that induce DNA re-replication in SW480 colon adenocarcinoma cells (AID 504364); note: 0% is about no effect
Outline: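 SW480 cells (250/well) exposed 48 h at 37 C, 5% CO2, then Hoechst-stained 40 min. Nuclear DNA content imaged by fluorescence scanning (405 nm excitation, 500-530 nm emission); re-replication scored as increased nuclei with elevated intensity.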

[14] = target: Ferritin light chain (Equus caballus) (UniProt P02791); test: qHTS Validation Assay for Identification of Novel General Anesthetics (AID 2323); note: % is set by controls: 0 for no effect and ±100 for the full control effect
Chain of Ferritin light chain (Equus caballus) (P02791 2-175 limits assumed): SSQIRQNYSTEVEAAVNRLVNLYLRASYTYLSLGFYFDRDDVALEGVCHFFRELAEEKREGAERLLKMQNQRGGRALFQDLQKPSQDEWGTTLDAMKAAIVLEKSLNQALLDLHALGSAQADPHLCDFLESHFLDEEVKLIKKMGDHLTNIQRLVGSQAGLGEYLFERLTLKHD
Outline: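 Competitive displacement of the profluorescent anesthetic 1-AMA (50% saturated, PBS) from 10 uM apoferritin, 10 min, room temperature. Activity is normalized 380/535 nm fluorescence; concentration-response fitted with a four-parameter Hill equation.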

[15] = Cytotoxicity counterscreen for inhibitors of SARS-CoV-2 cell entry (AID 1645845; calls by dose curve; note: % is set by controls: 0 for no effect and ±100 for the full control effect; nearly all actives have a fitted effect of over 50% in size); settings: outcome: dose series up to 57.1 µM unless noted
Outline: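 48 h compound treatment (after 1 h preincubation), HEK293-ACE2 cells, 37 C/5% CO2; ATP luminescence endpoint; normalized to cell wells and media blanks.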

[16] = Primary qHTS to identify inhibitors of SARS-CoV-2 cell entry (AID 1645846; calls by dose curve; note: nearly all actives have a fitted effect of over 45% in size); settings: SARS-CoV-2 pseudovirus cell entry assay, luminescence; activity change, negative = inhibition: at 57.1 µM (top of the series) unless noted
Outline: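 Entry measured by luciferase signal 48 h after adding SARS-CoV-2-S pseudotyped MLV particles to HEK293-ACE2 cells preincubated 1 h with compounds. Normalisation: bald particles and spike particles.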

[17] = measured here: cell count channel max response
[18] = measured here: lipid channel max response

C#CCN(C)C(C)Cc1ccccc1 (stereo unspecified)
inactive: outcome [1] | activity change, negative = inhibition [2] 2.75% | Potency [3] | outcome [4] | Potency [5] | outcome [6] | Potency [7] | Potency [8] | Potency [9] | outcome [10] | outcome [11] | activation [12] -5.25% | outcome [13]
65.5%: max response [2, 18]
64.3%: max response [2, 17]

NNCc1cccc(O)c1
inactive: outcome [1] | Potency [3] | outcome [4] | Potency [5] | Potency [14] | outcome [6] | Potency [7] | Potency [8] | Potency [9] | outcome [10] | outcome [11] | activation [12] 0.875% | outcome [13]

COc1ccc2c(c1O)-c1cccc3c1C(C2)N(C)CC3 (stereo unspecified)
active: Potency [9] 44.7 µM
inactive: outcome [1] | Potency [3] | outcome [4] | Potency [5] | Potency [14] | outcome [6] | Potency [7] | Potency [8] | outcome [10] | outcome [11] | activation [12] 1.19% | outcome [13]

C/C1=C/C[C@@H](/C(C)=C/c2csc(C)n2)OC(=O)C[C@H](O)C(C)(C)C(=O)[C@H](C)[C@@H](O)[C@@H](C)CCC1
-64.3%: activity change, negative = inhibition [16]
inactive: Potency [15]

CCCN(CCC)[C@@H]1CCc2c(F)ccc(O)c2C1
inactive: outcome [1] | Potency [3] | outcome [4] | Potency [5] | Potency [14] | outcome [6] | Potency [7] | Potency [8] | outcome [10] | outcome [11] | activation [12] -2.75% | outcome [13]

CCCC[N+]1(C)C2CC(OC(=O)C(CO)c3ccccc3)CC1C1OC12 (stereo unspecified)
13.3%: max response [2, 17]
13.7%: max response [2, 18]
inactive: outcome [1] | activity change, negative = inhibition [2] -1.49% | Potency [3] | outcome [4] | Potency [5] | Potency [14] | outcome [6] | Potency [7] | Potency [8] | Potency [9] | outcome [10] | outcome [11] | activation [12] -0.438% | outcome [13]

C[N+]1(C)C2CC(OC(=O)C(CO)c3ccccc3)CC1C1OC12 (stereo unspecified)
53.9% and -15.4%: max response [2, 17]
52.9% and -17%: max response [2, 18]
inactive: outcome [1] | activity change, negative = inhibition [2] 0.686% and -2.43% | Potency [3] | outcome [4] | Potency [5] | Potency [14] | outcome [6] | Potency [7] | Potency [8] | Potency [9] | outcome [10] | outcome [11] | outcome [13]
